This note sets out measurements from PubChem BioAssay.

Several values for one entry are separate records, joined by “and”; a condition that tells them apart may be missing. Identical values can stand only once. For some of these results: Entries with a potency or affinity are not part of this list. Activity calls are given as the source filed them. Unless noted, no stated cut-off is given here; in the data, active means parasite load remaining mostly below about 12% (no sharp cut-off); inactive means mostly above about 10%.

A word on the inhibition: it is how much of the control response was suppressed. The term viability denotes a read-out of living cells in per cent, often relative to untreated cells.

A short description of test [1]: polyglutamine-triggered caspase-3 activation inhibitors, cell-based (AID 1583). Conditions: polyglutamine-induced caspase-3 activation, cell assay; stronger effect = higher value;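 tested at 10 µM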.
Test [2] is described as follows: suppressors of polyQ aggregation in yeast, 75Q-TubU reporter (AID 1593). Conditions: Yeast 75Q polyglutamine aggregation reporter.
Test [3] can be described thus: rescue of polyQ-huntingtin neuronal dysfunction in worms, whole organism, C. elegans mechanosensory neurons, N-terminal huntingtin (AID 1599). Conditions: touch response, stronger effect = higher value.
A short description of test [4]: inhibitors of mitochondrial cytochrome c release, biochemical, purified mitochondria (AID 1603).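 Further: mouse liver mitochondria challenged with calcium chloride; signal normalized to the plate average as 100%.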 As to conditions: stronger effect = lower value.
Test [5] in a line: inhibitors of polyQ protein aggregation (AID 1604). Conditions: polyglutamine-induced protein aggregation inhibition assay; stronger effect = higher value; tested at 2.5 µM.
A short description of test [6]: enhancers of glutamate uptake in motor neurons, MN-1 cell line (AID 1612).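 Further: tested at 1 µM final; 0% = mean of DMSO vehicle wells on each plate; positive means more glutamate uptake than control and negative means less.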 As to conditions: MN-1 motor neuron cells, stronger effect = higher value.
Test [7] can be described thus: reducers of polyQ inclusions in PC12 cells, cell-based, NGF-treated PC12, GFPQ80 (AID 1614).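 Further: lower means fewer inclusions and 0 means no inclusions at all.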 As to conditions: PC12 NGF-treated GFP-polyQ80 inclusion reduction.
The nature of test [8]: suppressors of polyglutamine aggregation in yeast, 75Q-TubH (AID 1616). Conditions: S. cerevisiae 75Q-TubH polyglutamine aggregation suppression; stronger effect = higher value.
A short description of test [9]: liver-stage malaria parasite growth inhibition, primary screen, cell-based, HepG2, luciferase luminescence, HepG2 viability (AID 624349).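 Further: 100% = mean of DMSO negative control wells on the same plate.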 Conditions: P. berghei liver stage in HepG2, luciferase luminescence, concentration not given here; parasite load remaining: stronger effect = lower value; viability: measured here: HepG2 viability without parasites.
Test [10] can be described thus: differential killing of epithelial or mesenchymal cells, primary screen, imaging, PC-3E GFP, TEM4-18 mCherry, co-culture (AID 1345086;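 active means compounds killing one labelled cell type while sparing the other, by normalised counts and ratio limits, not self-fluorescent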;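 on all read-outs here: cells exposed to compound for 72 h before imaging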;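 on red/green cell ratio (normalised): normalised mesenchymal count divided by normalised epithelial count so high means epithelial killing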). As to conditions: imaging cell counts, at 1 µM; for red/green cell ratio (normalised): actives lie on both sides, counts scaled to control wells, 1 = unselective.
The nature of test [11]: sensitizers of A549 cells to miR-34 induction, primary screen, imaging, A549 dox-inducible miR-34, nuclei and caspase counts (AID 1347080;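 active means compounds whose cell count with miR-34 switched on is under 0.7 times the count with it off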). As to conditions: A549 miR-34 inducible, Hoechst nuclei count, 48 h.
Where [12] appears, read: measured here: epithelial PC-3E GFP cell survival.
Setting [13] is: measured here: mesenchymal TEM4-18 mCherry cell survival.
Setting [14] is: stronger effect = lower value, cell number ratio, induced over uninduced.
The mark [15] stands for this setting: measured here: relative caspase fold change +Dox/-Dox.
The mark [16] stands for this setting: measured here: total cells with miR-34 induction, stronger effect = lower value.
Where [17] appears, read: measured here: total cells without miR-34 induction.

Take `CC1(C)O[C@@H]2CC3C4CCC5=CC(=O)C=C[C@]5(C)[C@@]4(F)[C@@H](O)C[C@]3(C)[C@]2(C(=O)CO)O1` (stereo not given in full): the inhibition in [1] was determined as 7.99%. In test [2], this compound returned a score of 0.99. The compound further yielded a rescue above control in [3] of -3.95. Also, the cytochrome c release ratio in test [4] was 1.15. The inhibition of aggregation in test [5] was determined as 85.2%. Moreover, the glutamate uptake change in [6] amounted to 20.7%. The compound also showed an inclusion score in test [7] of 2. This compound also gave an aggregation suppression score in test [8] of 1.19. Also, in [9], the parasite load remaining is 187% (inactive) and 62.4% (inactive). For the same compound, the viability in test [9] is 64.4% and 84.9%. For the same compound, the red/green cell ratio (normalised) in test [10] is 1.43 (inactive). Besides, the normalised cell number came out at 0.86 in [10] (setting [12]) and 1.23 in test [10] (setting [13]). For the same compound, the fold change in test [11] (setting [14]) is 0.787 (inactive); in test [11] (setting [15]) it was 3.14. For the same compound, the cell count in [11] (setting [16]) was determined as 6650; in [11] (setting [17]), 8440.
`CC(=O)[C@@]1(O)CCC2C3C[C@H](C)C4=CC(=O)C=CC4(C)[C@@]3(F)[C@@H](O)C[C@@]21C` (stereo not given in full): the inhibition in test [1] was 8.98%. For the same compound, in test [2], the score was 1.5. The compound also gave a rescue above control in test [3] of 24.4. Also, the cytochrome c release ratio in test [4] came out at 0.92. Moreover, in test [5], the inhibition of aggregation was -25.4%. The glutamate uptake change in [6] was 25.3%. The same compound came in with an inclusion score in test [7] of 3. In addition, in test [8], the aggregation suppression score was 1.45. In addition, in [9], the parasite load remaining is 116% (inactive) and 26.7% (inactive). The viability in test [9] was 75.2% and 95.6%. In addition, the red/green cell ratio (normalised) in test [10] was 1.21 (inactive). The normalised cell number in test [10] (setting [12]) is 1.18; in test [10] (setting [13]), 1.43. In addition, the figures for the fold change in [11] (setting [14]) and in [11] (setting [15]) were 0.851 (inactive) and 3.38, respectively. Moreover, the figures for the cell count in test [11] (setting [16]) and in test [11] (setting [17]) were 7310 and 8590, respectively.
Consider `C[N+](C)(C)CCOP(=O)([O-])OP(=O)(O)OC[C@H]1OC(n2ccc(N)nc2=O)[C@H](O)[C@@H]1O` (stereo not given in full), for which, in [9], the parasite load remaining is 169% (inactive) and 55.3% (inactive). The viability in test [9] is 92.4% and 97.3%. Besides, in test [10], the red/green cell ratio (normalised) is 1.29 (inactive). Moreover, the normalised cell number in test [10] (setting [12]) came out at 0.95; in [10] (setting [13]), 1.22. Also, the figures for the fold change in [11] (setting [14]) and in test [11] (setting [15]) were 0.9 (inactive) and 4.71, respectively. Further, the figures for the cell count in test [11] (setting [16]) and in test [11] (setting [17]) were 12600 and 14000, respectively.
Consider `CCC(=O)OCC(=O)[C@@]1(OC(=O)CC)[C@@H](C)CC2C3CCC4=CC(=O)C=C[C@]4(C)C3(F)[C@@H](O)C[C@@]21C` (stereo not given in full), for which, in [9], the parasite load remaining is 25.9% (inactive). Besides, the viability in test [9] is 83.8%. Besides, the red/green cell ratio (normalised) in test [10] was 1.32 (inactive). Besides, the figures for the normalised cell number in test [10] (setting [12]) and in test [10] (setting [13]) were 1.03 and 1.37, respectively. For the same compound, the results for the fold change in test [11] (setting [14]) and in [11] (setting [15]) were 0.918 (inactive) and 2.62, respectively. For the same compound, the cell count in test [11] (setting [16]) was found to be 7780; in test [11] (setting [17]) it was 8480.
On to `CC1=C(C(=O)O)N2C(=O)[C@@H](NC(=O)C(N)c3ccc(O)cc3)[C@H]2SC1` (stereo not given in full), for which, in [9], the parasite load remaining is 82.3% (inactive) and 62.8% (inactive). Further, in [9], the viability is 75.2% and 100%. Moreover, the red/green cell ratio (normalised) in [10] is 1.2 (inactive). Further, the results for the normalised cell number in test [10] (setting [12]) and in test [10] (setting [13]) were 1.16 and 1.4, respectively. The results for the fold change in test [11] (setting [14]) and in test [11] (setting [15]) were 0.948 (inactive) and 3.02, respectively. The cell count in [11] (setting [16]) was found to be 12000; in test [11] (setting [17]) it was 12700.
As for `O=C(O)C1=C(CSc2nnnn2CS(=O)(=O)O)CS[C@@H]2C(NC(=O)[C@H](O)c3ccccc3)C(=O)N12` (stereo not given in full), the parasite load remaining in [9] was 57.8% (inactive). The viability in test [9] amounted to 103%. Moreover, the red/green cell ratio (normalised) in test [10] was 0.95 (inactive). Further, the normalised cell number in test [10] (setting [12]) was 1.08; in [10] (setting [13]), 1.03. Further, the figures for the fold change in test [11] (setting [14]) and in test [11] (setting [15]) were 0.834 (inactive) and 4.26, respectively. Further, the results for the cell count in [11] (setting [16]) and in [11] (setting [17]) were 10700 and 12900, respectively.
